Test results taken from PubChem BioAssay (NCATS).
Where “and” joins values, the source holds several entries; their conditions need not be identical. Equal entries are not always repeated. Results filed as inconclusive are left out. A call without a number means that no potency is given here. Calls of active or inactive are those of the source. Calls come from the whole dose curve; as a rule, active = well fitted curve in the direction sought with a large enough effect; inconclusive = small, poorly fitted or top-dose-only effect, or another doubt; inactive = no such curve, though single readings can be large; an effect the other way counts as inactive or inconclusive.

What was measured:
[1] = qHTS assay to identify small molecule inhibitors of chordoma cells - UCH-1 (AID 1259355); note: nearly all actives have a fitted effect of over 55% in size; note: potency is the fitted concentration of half-maximal effect; series mostly up to about 46 µM
Outline: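 800 cells/well, overnight attach; compounds pinned at 15 concs, then auranofin/camptothecin/doxorubicin/rubitecan/topotecan combo added; 48hr 37 C, 5% CO2; CellTiter-Glo, 30min RT, luminescence.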

[2] = qHTS assay to identify small molecule inhibitors of chordoma cells - UCH-2 (AID 1259356); note: potency is the fitted concentration of half-maximal effect
[3] = P-glycoprotein substrates identified in KB-8-5-11 adenocarcinoma cell line, qHTS therapeutic library screen (AID 1346987); note: nearly all actives have a fitted effect of over 65% in size; note: potency is the fitted concentration of half-maximal effect
Outline: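 Human cervical adenocarcinoma KB-8-5-11 cells, selected in colchicine to over-express P-gp and assayed without it, were exposed for 72 h to titrated compounds. An ATP-based luminescent viability signal gave AC50.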

[4] = qHTS Screen of the MIPE 4.0 Collection Against Ewings Sarcoma (EW8) (AID 1259255); note: nearly all actives have a fitted effect of over 35% in size; note: potency is the fitted concentration of half-maximal effect
Outline: (§1)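 CellTiter-Glo luminescence after 48 h compound exposure (titration) gave viability; percent activity used DMSO-treated cells as no inhibition and medium-only wells as full inhibition. Cells grown in RPMI/5% FBS, dosed 4 h post-seeding.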

[5] = qHTS Screen of the MIPE 4.0 Collection Against Ewings Sarcoma (TC32) (AID 1259256); note: nearly all actives have a fitted effect of over 45% in size; note: potency is the fitted concentration of half-maximal effect
Outline: as §1

[6] = Identifying Small Molecule Inhibitors of Pancreatic Cancer Stem Cells (A2780, Spheroid) (AID 1259357);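 note: compound exposure lasted 48 h before the ATP luminescence read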
Outline: (§2)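 Adherent (2D) versus sphere (3D) formats; spheres generated 14 d in SCM beforehand. Compound transferred by pin tool after 4 h, 48 h incubation, CellTiter-Glo endpoint.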

[7] = Identifying Small Molecule Inhibitors of Pancreatic Cancer Stem Cells (SN12C, Adherent) (AID 1259358);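 note: cell survival measured after 48 h of compound exposure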
Outline: (§3)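 Cytotoxicity read by CellTiter-Glo luminescence after 48 h compound exposure at 37C; percent activity scaled between DMSO-treated cells and cell-free wells. Spheroid formats used cells pre-formed 14 days in stem cell media on hydrogel.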

[8] = Identifying Small Molecule Inhibitors of Pancreatic Cancer Stem Cells (SN12C, Spheroid) (AID 1259360)
Outline: as §2

[9] = Identifying Small Molecule Inhibitors of Pancreatic Cancer Stem Cells (A278, Adherent) (AID 1259361); note: nearly all actives have a fitted effect of over 35% in size
Outline: as §3

COP(=S)(OC)Oc1ccc(Sc2ccc(OP(=S)(OC)OC)cc2)cc1
Potency [1]: inactive
Potency [2]: inactive

Oc1c(Br)cc(Br)cc1Br
Potency [1]: inactive
Potency [2]: inactive
Potency [3]: inactive

COP(=O)(OC)OC=C(Cl)Cl
Potency [1]: inactive
Potency [2]: inactive
Potency [3]: inactive

C=CCN1CC[C@]23CCCC[C@H]2[C@H]1Cc1ccc(O)cc13
Potency [1]: inactive
Potency [2]: inactive

CCNc1nc(Cl)nc(NCC)n1
Potency [1]: inactive
Potency [2]: inactive
Potency [3]: inactive

C[N+](C)(C)CCOC(=O)C(O)(c1ccccc1)c1ccccc1
Potency [1]: inactive
Potency [2]: inactive
Potency [3]: inactive

CC[C@]1(O)CC[C@H]2[C@@H]3CCC4=CCCC[C@@H]4[C@H]3CC[C@@]21C
Potency [1]: inactive
Potency [2]: inactive
Potency [3]: 6.51 µM (active)

O=C(NC(=O)c1c(F)cccc1F)Nc1cc(Cl)c(OC(F)(F)C(F)C(F)(F)F)cc1Cl (stereo not given)
Potency [1]: inactive
Potency [2]: inactive

COc1ccc(C(=O)N2CCCC2=O)cc1
Potency [4]: inactive
Potency [5]: inactive
Potency [1]: inactive
Potency [2]: inactive
Potency [3]: inactive

CCCC(C)C1(CC)C(=O)N=C(S)NC1=O (stereo not given)
Potency [1]: inactive
Potency [2]: inactive

CCOC(=O)c1cncn1C(C)c1ccccc1 (stereo not given)
Potency [1]: inactive
Potency [2]: inactive
Potency [3]: inactive

O=c1n(Cl)c(=O)n(Cl)c(=O)n1Cl
Potency [1]: inactive
Potency [2]: inactive
Potency [3]: inactive

CC(C)NCC(O)c1ccc(N)c(C#N)c1 (stereo not given)
Potency [1]: inactive
Potency [2]: inactive
Potency [3]: inactive

C[C@@H]1CC[C@H]2[C@@H](C)C(=O)O[C@@H]3O[C@@]4(C)CC[C@@H]1[C@]32OO4
Potency [1]: inactive
Potency [2]: inactive

CN1C(=O)[C@@H](NC(=O)c2cc3ccccc3[nH]2)N=C(c2ccccc2)c2ccccc21
Potency [1]: inactive
Potency [2]: inactive

C[C@]12C=CC(=O)C=C1CC[C@@H]1[C@@H]2CC[C@@]2(C)[C@H]1CC[C@]2(C)O
Potency [1]: inactive
Potency [2]: inactive

C[C@@H]1C[C@@H]([C@H](O)CC2CC(=O)NC(=O)C2)C(=O)[C@@H](C)C1
Potency [4]: 148 nM (active)
Potency [5]: 132 nM (active)
Potency [3]: 2.31 µM (active) and 590 nM (active)

N#Cc1nn(-c2c(Cl)cc(C(F)(F)F)cc2Cl)c(N)c1S(=O)C(F)(F)F (stereo not given)
Potency [1]: inactive
Potency [2]: inactive
Potency [3]: inactive

CNC(=O)NC(O)C(Cl)(Cl)Cl (stereo not given)
Potency [1]: inactive
Potency [2]: inactive
Potency [3]: inactive

COP(=O)(OC)C(O)C(Cl)(Cl)Cl (stereo not given)
Potency [1]: inactive
Potency [2]: inactive
Potency [3]: inactive

CC1=C2[C@H]3OC(=O)[C@@H](C)[C@@H]3CC[C@@]2(C)C=CC1=O
Potency [1]: inactive
Potency [2]: inactive
Potency [3]: inactive

CCN(CC)C(C)C(=O)c1ccccc1 (stereo not given)
Potency [1]: inactive
Potency [2]: inactive
Potency [3]: inactive

C=CCOC(Cn1ccnc1)c1ccc(Cl)cc1Cl (stereo not given)
Potency [1]: inactive
Potency [2]: inactive
Potency [3]: 20.6 µM (active)

O=C(O)c1nn(Cc2ccc(Cl)cc2Cl)c2ccccc12
Potency [4]: inactive
Potency [1]: inactive
Potency [2]: inactive
outcome [6]: inactive
outcome [7]: inactive
outcome [8]: inactive
outcome [9]: inactive
Potency [3]: inactive

COC(=O)C1=CCCN(C)C1
Potency [1]: inactive
Potency [2]: inactive
Potency [3]: inactive

C[C@H](N)[C@H](O)c1ccc(O)c(O)c1
Potency [1]: inactive
Potency [2]: inactive
Potency [3]: inactive

C#C[C@]1(O)CC[C@H]2[C@@H]3CCC4=CC(=O)CCC4=C3C=C[C@@]21CC
Potency [1]: inactive
Potency [2]: inactive
Potency [3]: 2.06 µM (active)

OC(O)C(Cl)(Cl)Cl
Potency [2]: inactive
Potency [3]: inactive

CCCCCCCCC(=O)NCc1ccc(O)c(OC)c1
Potency [2]: inactive
Potency [3]: inactive

C[N+]1(C)[C@@H]2CC[C@H]1CC(OC(=O)C(CO)c1ccccc1)C2 (stereo not given in full)
Potency [1]: inactive
Potency [2]: inactive
Potency [3]: inactive

Clc1ccc(C(OCCN2CCCCC2)c2ccccc2)cc1 (stereo not given)
Potency [2]: inactive

CCN(Cc1ccc(Cl)nc1)/C(=C/[N+](=O)[O-])NC
Potency [1]: inactive
Potency [2]: inactive
Potency [3]: inactive

CCC(=O)O[C@H]1CC[C@H]2[C@@H]3CCC4=CC(=O)CC[C@]4(C)[C@H]3CC[C@]12C
Potency [1]: inactive
Potency [2]: inactive
Potency [3]: 2.78 µM (active)

CC(C)C(Br)C(=O)NC(N)=O (stereo not given)
Potency [1]: inactive
Potency [2]: inactive
Potency [3]: inactive

CCCC[N+]1(C)[C@@H]2CC(OC(=O)[C@H](CO)c3ccccc3)C[C@H]1[C@@H]1O[C@@H]12 (stereo not given in full)
Potency [1]: inactive
Potency [2]: inactive
Potency [3]: inactive

CC(C)=C[C@@H]1[C@@H](C(=O)OCc2coc(Cc3ccccc3)c2)C1(C)C
Potency [1]: inactive
Potency [2]: inactive
Potency [3]: inactive

Cc1c(Cl)c(=O)oc2cc(OP(=O)(OCCCl)OCCCl)ccc12
Potency [1]: inactive
Potency [2]: inactive
Potency [3]: 6.51 µM (active)

C#C[C@]1(O)C=C[C@H]2[C@@H]3CCC4=CC(=O)CC[C@@H]4[C@H]3CC[C@@]21CC
Potency [1]: inactive
Potency [2]: inactive
Potency [3]: 6.51 µM (active)

CN1[C@@H]2CC[C@H]1CC(OC(=O)c1cc(Cl)cc(Cl)c1)C2 (stereo not given in full)
Potency [2]: inactive

CCC1(c2ccccc2)CCC(=O)NC1=O (stereo not given)
Potency [1]: inactive
Potency [2]: inactive
Potency [3]: inactive

CCC1(CC)C(=O)NC(=O)NC1=O
Potency [1]: inactive
Potency [2]: inactive
Potency [3]: inactive

COCC(=O)N(c1c(C)cccc1C)C(C)C(=O)OC (stereo not given)
Potency [1]: inactive
Potency [2]: inactive
Potency [3]: inactive

C[C@@H]1O[C@@H](O[C@@H]2C=C3CC[C@@H]4[C@H](CC[C@]5(C)[C@@H](c6ccc(=O)oc6)CC[C@]45O)[C@@]3(C)CC2)[C@H](O)[C@H](O)[C@H]1O
Potency [1]: 0.1 µM (active)
Potency [2]: 24.8 nM (active)
Potency [3]: 0.0197 µM (active)

Oc1ccc2[nH]cc(CCCCN3CC=C(c4ccccc4)CC3)c2c1
Potency [1]: inactive
Potency [2]: inactive
Potency [3]: inactive

CC(Cc1ccccc1)NCc1ccccc1Cl (stereo not given)
Potency [1]: inactive
Potency [2]: inactive
Potency [3]: inactive

Cc1ccc(N=CN(C)C=Nc2ccc(C)cc2C)c(C)c1
Potency [1]: inactive
Potency [2]: inactive
Potency [3]: inactive

CN(C)C(=O)Oc1cc(OC(=O)N(C)C)cc(C(O)CNC(C)(C)C)c1 (stereo not given)
Potency [2]: inactive
Potency [3]: inactive

NC(=O)CN1CCCC1=O
Potency [2]: inactive
Potency [3]: inactive

NC(=O)OCCCc1ccccc1
Potency [1]: inactive
Potency [2]: inactive
Potency [3]: inactive

Nc1ccc(N)cc1
Potency [1]: inactive
Potency [2]: inactive
Potency [3]: inactive

COc1cc(N)c(Cl)cc1C(=O)NC1CN2CCC1CC2 (stereo not given)
Potency [1]: inactive
Potency [2]: inactive
Potency [3]: inactive

CCS(=O)(=O)C(C)(C)S(=O)(=O)CC
Potency [1]: inactive
Potency [2]: inactive
Potency [3]: inactive

CN(C)C(=S)SSC(=S)N(C)C
Potency [2]: inactive

OC(c1ccccc1)(c1ccccc1)C1CCNCC1
Potency [1]: inactive
Potency [2]: inactive
Potency [3]: inactive

CN1C(=O)CN=C(c2ccccc2)c2cc([N+](=O)[O-])ccc21
Potency [2]: inactive

CC[n+]1c(-c2ccccc2)c2cc(N)ccc2c2ccc(N)cc21
Potency [1]: 7.94 µM (active)
Potency [2]: inactive
Potency [3]: inactive

CC(C)(C)OC(=O)c1ncn2c1[C@@H]1CCCN1C(=O)c1c(Br)cccc1-2
Potency [1]: inactive
Potency [2]: inactive
Potency [3]: inactive

ClC1=C(Cl)C2(Cl)C(CBr)CC1(Cl)C2(Cl)Cl (stereo not given)
Potency [1]: inactive
Potency [2]: inactive
Potency [3]: inactive

CCOC(=O)NC(O)C(Cl)(Cl)Cl (stereo not given)
Potency [1]: inactive
Potency [2]: inactive
Potency [3]: inactive

Clc1ccc(CO/N=C(\Cn2ccnc2)c2ccc(Cl)cc2Cl)c(Cl)c1
Potency [2]: inactive

NCc1cccnc1
Potency [1]: inactive
Potency [2]: inactive
Potency [3]: inactive

COc1ccc(CN2CCNCC2)c(OC)c1OC
Potency [1]: inactive
Potency [2]: inactive
Potency [3]: inactive

CC(C)[N+](C)(CCC(C(N)=O)(c1ccccc1)c1ccccc1)C(C)C
Potency [1]: inactive
Potency [2]: inactive
Potency [3]: inactive
